High-throughput results from PubChem.
VACV mCherry inh: qHTS for Stage-Specific Inhibitors of Vaccinia Orthopoxvirus: mCherry Reporter Primary qHTS | Vaccinia virus mCherry reporter infection, fluorescence | Potency, µM (top dose mostly 36.5 µM), usual class: inhibitors | 0.63% of 310,000 active; calls by dose curve; tested in A549 cells; note: nearly all actives have a fitted effect of over 35% in size
AmpC inh detg: qHTS Inhibitors of AmpC Beta-Lactamase (assay with detergent); Potency, µM (doses to about 114 µM), usual class: inhibitors; P00811; AmpC hydrolysis of nitrocefin, absorbance 480 nm, 0.01% Triton; 0.041% of 370,000 active; note: nearly all actives have a fitted effect of over 25% in size
Target sequence (P00811 whole entry, looked up): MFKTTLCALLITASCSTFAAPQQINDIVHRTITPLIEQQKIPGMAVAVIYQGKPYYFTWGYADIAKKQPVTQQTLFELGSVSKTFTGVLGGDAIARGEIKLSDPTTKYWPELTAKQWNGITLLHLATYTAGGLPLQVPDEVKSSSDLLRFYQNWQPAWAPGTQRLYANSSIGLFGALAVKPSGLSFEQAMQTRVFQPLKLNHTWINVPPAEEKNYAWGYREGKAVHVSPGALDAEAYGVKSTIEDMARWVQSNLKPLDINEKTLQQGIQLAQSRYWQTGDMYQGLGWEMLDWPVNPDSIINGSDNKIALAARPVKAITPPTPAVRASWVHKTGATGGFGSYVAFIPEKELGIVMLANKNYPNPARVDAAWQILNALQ
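20 mM phosphate pH 7.0 + 0.01% (detergent screen) or 0.0001% Triton X-100; 5.3 nM AmpC reagent; cpd preinc 15 min RT; nitrocefin (800 uM stock) to start; A480 q20 s × 4 min; Activity was normalised to no-enzyme and no-compound control wells.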
AmpC no deterg: qHTS Inhibitors of AmpC Beta-Lactamase (assay without detergent); Potency, µM (series often up to 57.1 µM), most hits filed as inhibitors; AmpC nitrocefin hydrolysis, absorbance 480 nm, 0.0001% Triton; P00811; 0.52% of 330,000 active; note: nearly all actives have a fitted effect of over 20% in size
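AmpC (5.3 nM in the dispensed reagent) in 20 mM phosphate pH 7.0 with 0.01% (detergent screen) or 0.0001% Triton X-100 was preincubated with compounds for 15 min at room temperature. Nitrocefin was then added from an 800 uM solution, and hydrolysis was followed at 480 nm.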
SARS PLP yeast: qHTS of Yeast-based Assay for SARS-CoV PLP; S. cerevisiae expressing SARS-CoV PLpro, growth rescue; Potency, µM (top dose mostly 32.9 µM), most hits filed as activators; 0.19% of 330,000 active; AID 485353, 2010; calls by dose curve; note: nearly all actives have a fitted effect of over 55% in size
Vaccinia Venus: qHTS for Stage-Specific Inhibitors of Vaccinia Orthopoxvirus: Venus Reporter Primary qHTS; Vaccinia virus Venus reporter expression, fluorescence; Potency, µM (top dose mostly 36.5 µM), usual class: inhibitors; 0.46% of 330,000 active; AID 720580, 2013; calls by dose curve; tested in A549 cells; note: nearly all actives have a fitted effect of over 30% in size
AMA1 RON2 block: qHTS for Inhibitors of AMA1-RON; Towards Development of Antimalarial Drug Lead: Primary Screen; AID 720542, 2013; Potency, µM (highest dose often 58.2 µM), actives largely listed as inhibitors; Plasmodium falciparum AMA1 (3D7) - RON2 peptide interaction; AlphaScreen AMA1-biotinylated RON2 peptide binding; 0.2% of 360,000 active; note: nearly all actives have a fitted effect of over 45% in size
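AMA1 (3D7) with his tag at 25 nM final met compounds first, then biotinylated RON2 peptide at 25 nM; detection used donor plus acceptor beads, 10 µg/mL apiece, read by AlphaScreen after 30 min at room temperature.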
A number is an active result; – = inactive; ? = inconclusive; · = not tested or not shown; ! = not active in a repeat; [ ] = another dose, or the depositor's remark. Only some compounds are listed: those with a hit (about 1.4% of all), similar ones and a draw of the others. Unless noted, calls come from the whole dose curve; as a rule, active = well fitted curve in the direction sought with a large enough effect; inconclusive = small, poorly fitted or top-dose-only effect, or another doubt; inactive = no such curve, though single readings can be large; an effect the other way counts as inactive or inconclusive.

SMILES | VACV mCherry inh | AmpC inh detg | AmpC no deterg | SARS PLP yeast | Vaccinia Venus | AMA1 RON2 block
CC1(C)CC2CC(C)(CN2Cc2cccc([N+](=O)[O-])c2)C1 (stereo not drawn) | · | ? | – | – | · | –
O=C(c1cccc(N2CCCC2=O)c1)N1CCC(Oc2cccc(CN3CCN(c4ccccn4)CC3)c2)CC1 | ? | · | · | · | – | ·
Cc1ccc(-c2nc3ccccc3c(=O)n2CCN2CCOCC2)cc1 | · | – | 2.2µM | – | · | –
COc1ccc(-c2nc3ccccc3c(=O)n2CCN2CCOCC2)cc1 | – | – | – | – | – | –
O=[N+]([O-])c1ccc2c(c1)/C(=C/c1ccc(C=S)cc1)C=C2 | – | · | · | · | – | ·
CCCCCCn1c(=O)c(F)cn(Cc2ccc(OC)c([N+](=O)[O-])c2)c1=O | –[1.46 µM] | – | 0.14µM | – | – | –
CCCCCc1cc(=O)oc2c(C(CCN3CCN(c4ccccc4)CC3)c3ccc(N(C)C)cc3)c(OC)cc(OC)c12 (stereo not drawn) | – | – | – | – | – | 11µM
c1ccc(CNCCC(Cc2ccccc2)c2ccco2)cc1 (stereo not drawn) | ? | – | – | – | – | –
CCCCCCCCSC1=CC(=O)C(OC)=C(OC)C1=O | – | · | · | · | – | 7.9µM
O=C(NCCCc1cnc[nH]1)NCCCN(Cc1ccc(Cl)cc1)c1ccc(Br)cn1 | – | · | · | · | – | ·
COc1cccc(CNC(=O)c2ccc(-c3nc(CS(=O)c4ccccc4)c(C)o3)cc2)c1 (stereo not drawn) | – | – | · | · | – | ·
O=C(Nc1ccc(Cc2ccncc2)cc1)c1cccc([N+](=O)[O-])c1 | – | ? | – | – | – | –
O=C(/C=C/c1ccc(F)cc1)c1ccccc1Br | ? | – | – | – | 28µM | –
CCc1nnc(N/N=C/c2cc(C)c(C)cc2C)n1N | 10µM | ? | – | – | 13µM | –
CCS(=O)(=O)Nc1cc(-c2cn3ccc(C)cc3n2)ccc1C | – | – | · | · | – | ·
CCN(CC)CCCNc1nc2cc(OC)c(OC)cc2c2nc(-c3ccccc3)nn12 | ? | – | – | – | ? | –
CC1(C)N=C(N)N=C(N)N1c1cccc(C#N)c1 | 2µM | · | · | · | 4.5µM | –
CC(C)(C)c1ccc(OCc2ccc(C(=O)N/N=C/c3ccc(O)c(O)c3)cc2)cc1 | – | – | 14µM | – | – | –
O=C(O)CCCCCNS(=O)(=O)/C=C/c1ccccc1 | – | – | – | – | – | –
O=C(NCC1Cc2cc(F)cc(-c3cccnc3)c2O1)c1cnn(-c2ccccc2)c1 (stereo not drawn) | – | · | · | · | – | ·
COc1ccc(NC(=O)N2CCCc3ccccc32)cc1 | · | – | – | – | · | –
CCC[C@H]1COCCS(=O)(=O)N1Cc1cccc(F)c1 | – | · | · | · | – | ·
CCCc1nc(SCc2cccnc2)c2c(=O)n(C)c(=O)n(C)c2n1 | – | – | 40µM | – | – | –
